About 83,000 compounds went through this panel and 20% of them were active in at least one assay; those are over-represented in the sample as a whole.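 Growth was measured after 48 h exposure to one concentration of compound in 96-well plates. Values under 10 count as active.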 Values without a mark were called inactive. Activity calls are given as the source filed them.
Test system: HL-60(TB) leukemia
Experiment: NCI-60 one-dose screen, 48 h (100 = growth as untreated, 0 = no growth, -100 = all killed)
Conditions: 10 µM unless noted

**Q.** With `Cn1c(I)c(C#C[Si](C)(C)C)c(=O)[nH]c1=O` as the compound, how does the growth read?
**A.** The growth was -67.8% (active).

**Q.** For `COc1cc(C2c3cc4c(cc3C3OC(=O)C2C3CO)OCO4)cc(OC)c1OC` (stereo not drawn), which growth is on record?
**A.** The growth was -17.2% (active).

**Q.** How did the growth turn out when `CN(C)CC1(C)Cc2ccsc2C1O` (stereo not drawn) was run?
**A.** The growth was 93%.

From PubChem BioAssay (NCI)
